According to PubChem BioAssay AID1159580 (chemical genetic matrix, 2015):
Out of some 5,500 compounds screened, about 2,000 (36%) were called active. Another 18% or so got no clear call; they are omitted. No stated cut-off is given here; in the data, active means normalized growth mostly below about 0.91 (no sharp cut-off); inconclusive means no clear call, values can overlap the other calls; inactive means mostly above about 0.92. The list shows a part of the results.

Assay: chemical genetic growth profiling, strain panel (AID 1159580);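 further: tested at 20 µM; growth read once vehicle control cultures reached saturation at 30 °C; 1 = growth at the plate median or of vehicle wells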
Settings: growth OD

Measured: normalized growth

COc1cc(OC)c2ccc(=O)oc2c1
active: S. cerevisiae deletion strains, locus YNL248C, strain rpa49, stronger effect = lower value 0.872
inactive: S. cerevisiae deletion strains, locus YJR075W, strain HOC1, stronger effect = lower value 1.01 | S. cerevisiae deletion strains, locus YKL009W, strain mrt4, stronger effect = lower value 0.966 | S. cerevisiae deletion strains, locus YKL068W, stronger effect = lower value 1.01 | S. cerevisiae deletion strains, locus YKL085W, strain MDH1 (second series), stronger effect = lower value 1.01 | S. cerevisiae deletion strains, locus YKL085W, strain MDH1, stronger effect = lower value 1.01 | S. cerevisiae deletion strains, locus YKL160W, strain elf1, stronger effect = lower value 0.977 | S. cerevisiae deletion strains, locus YKL190W, strain CNB1, stronger effect = lower value 1.01 | S. cerevisiae deletion strains, locus YKR001C, strain vps1, stronger effect = lower value 0.945 | S. cerevisiae deletion strains, locus YKR026C, strain gcn3, stronger effect = lower value 0.962 | S. cerevisiae deletion strains, locus YKR091W, strain srl3, stronger effect = lower value 0.99 | S. cerevisiae deletion strains, locus YLL001W, strain dnm1, stronger effect = lower value 0.94 | S. cerevisiae deletion strains, locus YLL026W, stronger effect = lower value 0.973 | S. cerevisiae deletion strains, locus YLL041C, strain sdh2, stronger effect = lower value 0.979 | S. cerevisiae deletion strains, locus YLR027C, strain aat2, stronger effect = lower value 0.977 | S. cerevisiae deletion strains, locus YLR039C, strain RIC1, stronger effect = lower value 0.974 | S. cerevisiae deletion strains, locus YLR058C, strain SHM2, stronger effect = lower value 1.01 | S. cerevisiae deletion strains, locus YLR102C, strain apc9, stronger effect = lower value 1.01 | S. cerevisiae deletion strains, locus YLR113W, strain HOG1, stronger effect = lower value 1.02 | S. cerevisiae deletion strains, locus YLR221C, strain rsa3, stronger effect = lower value 0.97 | S. cerevisiae deletion strains, locus YLR258W, strain gsy2, stronger effect = lower value 0.952 | S. cerevisiae deletion strains, locus YLR262C, strain YPT6 (second series), stronger effect = lower value 0.97 | S. cerevisiae deletion strains, locus YLR262C, strain YPT6, stronger effect = lower value 0.992 | S. cerevisiae deletion strains, locus YLR268W, strain sec22, stronger effect = lower value 1.01 | S. cerevisiae deletion strains, locus YLR320W, strain mms22, stronger effect = lower value 0.897 | S. cerevisiae deletion strains, locus YLR330W, strain CHS5, stronger effect = lower value 1 | S. cerevisiae deletion strains, locus YLR342W, strain FKS1 (second series), stronger effect = lower value 1.03 | S. cerevisiae deletion strains, locus YLR342W, strain FKS1, stronger effect = lower value 0.976 | S. cerevisiae deletion strains, locus YLR357W, strain rsc2, stronger effect = lower value 1.05 | S. cerevisiae deletion strains, locus YLR370C, strain arc18, stronger effect = lower value 0.981 | S. cerevisiae deletion strains, locus YLR371W, strain rom2, stronger effect = lower value 1.01 | S. cerevisiae deletion strains, locus YLR384C, strain iki3, stronger effect = lower value 0.975 | S. cerevisiae deletion strains, locus YLR418C, strain cdc73, stronger effect = lower value 1.01 | S. cerevisiae deletion strains, locus YML016C, strain PPZ1, stronger effect = lower value 1 | S. cerevisiae deletion strains, locus YML032C, strain rad52, stronger effect = lower value 0.982 | S. cerevisiae deletion strains, locus YML120C, strain ndi1, stronger effect = lower value 0.954 | S. cerevisiae deletion strains, locus YML124C, strain tub3, stronger effect = lower value 1.01 | S. cerevisiae deletion strains, locus YMR058W, strain fet3, stronger effect = lower value 0.957 | S. cerevisiae deletion strains, locus YMR078C, strain ctf18, stronger effect = lower value 0.996 | S. cerevisiae deletion strains, locus YMR125W, strain sto1, stronger effect = lower value 0.993 | S. cerevisiae deletion strains, locus YMR129W, stronger effect = lower value 0.988 | S. cerevisiae deletion strains, locus YMR205C, strain PFK2, stronger effect = lower value 0.97 | S. cerevisiae deletion strains, locus YMR223W, strain ubp8, stronger effect = lower value 0.976 | S. cerevisiae deletion strains, locus YMR231W, strain pep5, stronger effect = lower value 0.965 | S. cerevisiae deletion strains, locus YMR263W, strain SAP30, stronger effect = lower value 0.992 | S. cerevisiae deletion strains, locus YMR307W, strain GAS1, stronger effect = lower value 1.02 | S. cerevisiae deletion strains, locus YNL067W, strain RPL9B, stronger effect = lower value 0.989 | S. cerevisiae deletion strains, locus YNL071W, strain lat1, stronger effect = lower value 0.953 | S. cerevisiae deletion strains, locus YNL128W, strain TEP1, stronger effect = lower value 1.01 | S. cerevisiae deletion strains, locus YNL153C, strain GIM3, stronger effect = lower value 1.01 | S. cerevisiae deletion strains, locus YNL183C, strain NPR1, stronger effect = lower value 0.946 | S. cerevisiae deletion strains, locus YNL209W, strain ssb2, stronger effect = lower value 0.98 | S. cerevisiae deletion strains, locus YNL233W, strain BNI4, stronger effect = lower value 1 | S. cerevisiae deletion strains, locus YNL250W, strain rad50, stronger effect = lower value 0.992 | S. cerevisiae deletion strains, locus YNL271C, strain bni1, stronger effect = lower value 0.99 | S. cerevisiae deletion strains, locus YNL298W, strain CLA4, stronger effect = lower value 0.973 | S. cerevisiae deletion strains, locus YNL307C, strain MCK1, stronger effect = lower value 0.988 | S. cerevisiae deletion strains, locus YNL322C, strain KRE1 (second series), stronger effect = lower value 0.992 | S. cerevisiae deletion strains, locus YNL322C, strain KRE1, stronger effect = lower value 1 | S. cerevisiae deletion strains, locus YNR049C, strain mso1, stronger effect = lower value 0.982 | S. cerevisiae deletion strains, locus YNR052C, strain pop2, stronger effect = lower value 0.989 | S. cerevisiae deletion strains, locus YOL006C, strain TOP1, stronger effect = lower value 0.921 | S. cerevisiae deletion strains, locus YOL012C, strain htz1 1.64 | S. cerevisiae deletion strains, locus YOL147C, strain pex11, stronger effect = lower value 1 | S. cerevisiae deletion strains, locus YOR001W, strain rrp6, stronger effect = lower value 0.963 | S. cerevisiae deletion strains, locus YOR061W, strain CKA2, stronger effect = lower value 1 | S. cerevisiae deletion strains, locus YOR069W, strain VPS5, stronger effect = lower value 1.01 | S. cerevisiae deletion strains, locus YOR070C, strain gyp1, stronger effect = lower value 0.964 | S. cerevisiae deletion strains, locus YOR080W, strain dia2, stronger effect = lower value 0.969 | S. cerevisiae deletion strains, locus YOR083W, strain WHI5, stronger effect = lower value 0.968 | S. cerevisiae deletion strains, locus YOR106W, strain vam3, stronger effect = lower value 0.95 | S. cerevisiae deletion strains, locus YOR136W, strain idh2, stronger effect = lower value 1.01 | S. cerevisiae deletion strains, locus YOR144C, strain elg1, stronger effect = lower value 1.01 | S. cerevisiae deletion strains, locus YOR184W, strain ser1, stronger effect = lower value 0.949 | S. cerevisiae deletion strains, locus YOR231W, strain MKK1, stronger effect = lower value 0.991 | S. cerevisiae deletion strains, locus YOR265W, strain rbl2, stronger effect = lower value 0.977 | S. cerevisiae deletion strains, locus YOR270C, strain vph1, stronger effect = lower value 0.814 | S. cerevisiae deletion strains, locus YOR290C, strain snf2, stronger effect = lower value 0.936 | S. cerevisiae deletion strains, locus YOR316C, strain cot1, stronger effect = lower value 0.998 | S. cerevisiae deletion strains, locus YPL051W, strain arl3, stronger effect = lower value 0.968 | S. cerevisiae deletion strains, locus YPL055C, strain LGE1, stronger effect = lower value 0.971 | S. cerevisiae deletion strains, locus YPL078C, strain atp4, stronger effect = lower value 0.957 | S. cerevisiae deletion strains, locus YPL106C, strain sse1, stronger effect = lower value 0.926 | S. cerevisiae deletion strains, locus YPL240C, strain hsp82, stronger effect = lower value 0.985 | S. cerevisiae deletion strains, locus YPL241C, strain CIN2, stronger effect = lower value 1 | S. cerevisiae deletion strains, locus YPL256C, strain CLN2, stronger effect = lower value 1.05 | S. cerevisiae deletion strains, locus YPR119W, strain clb2, stronger effect = lower value 1 | S. cerevisiae deletion strains, locus YPR141C, strain kar3, stronger effect = lower value 1 | S. cerevisiae deletion strains, locus YPR163C, strain tif3, stronger effect = lower value 1.01 | S. cerevisiae deletion strains, locus YPR167C, strain met16, stronger effect = lower value 0.995 | S. cerevisiae deletion strains, strain wtn01, stronger effect = lower value 1 | S. cerevisiae strains, strain wild type, stronger effect = lower value 1.01
